For two molecules, outcome results are on record in PubChem BioAssay AID720612 (Broad Institute, 2013).

The structures appear in SMILES notation. Inconclusive results are not listed. Calls of active or inactive are those of the source.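 Rule for the calls: active = compounds whose fitted half-maximal viability loss lies within twice the top dose at every treatment time; inconclusive = the three treatment times give differing calls; inactive = inactive at every treatment time.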

A short description of this assay: HUVEC endothelial cell viability, late-stage follow-up, cytotoxicity control for HRAS target identification, Alamar Blue fluorescence, 8-48 h, dry powder (AID 720612). The following applies: 24 h; series mostly up to 35 µM. (Resazurin is reduced to fluorescent resorufin, in cell work by metabolically active cells.)

Take `Cc1onc(C(=O)N2CCN(C(c3ccncc3)c3ccncc3)CC2)c1[N+](=O)[O-]`: the result was inactive.
For `CCC(=O)N(c1ccc(OC)c(Cl)c1)C(C(=O)NCCc1ccccc1)c1cccs1` (configuration not stated), the result was inactive.
